The text below walks through data of PubChem BioAssay (NCATS).

Each structure is given as a SMILES string. The source made the active and inactive calls. No rule for the calls is given here.
Potency is read from the fitted curve at half-maximal effect.

In the experiment the test system is HIV-1 nucleocapsid protein NCp7 (binding to TG oligonucleotide). In words: HIV Nucleocapsid (AID 346).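 Also: potency is for inhibitors that block NC binding and lower polarization.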 Conditions: HIV-1 NC / fluorescein-TGTGTGTG probe, fluorescence polarization. The gist of the method: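 Inhibition of nucleocapsid binding to single-stranded 5'-TGTGTGTG probe (10 nM) was measured by fluorescence polarization after 1 hr at room temperature with 100 nM protein under high-salt, zinc-containing, reducing conditions.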
In general terms: Polarisation of emitted light reports the rotation of a fluorescent probe.
For `c1ccc2c(Nc3ccncc3)nc(-c3ccc4c(c3)OCO4)nc2c1`, the Potency was > 20 µM (inactive).

As to `CNc1ncnc2ccc(-c3ccc4c(c3)OCO4)cc12`, the Potency was > 20 µM (inactive).

`O=c1c(CCc2ccccc2)nc2cncnc2n1Cc1ccccc1`: the Potency was > 20 µM (inactive).

Turning to `Cc1noc(C)c1-c1cncnc1Nc1ccccc1`, the Potency is > 20 µM (inactive).

For `COc1ccc(C(=O)N2CCC3(CCCN(C(=O)NC(C)C)C3)CC2)cc1`, the Potency was > 20 µM (inactive).

`Cc1cnc(CNc2nc(-c3ccc(N(C)C)cc3)nc3ccccc23)cn1`: the Potency was > 20 µM (inactive).

Regarding `COc1ccc(C(=O)N2CCC3(CCCN(C(=O)Nc4cccc(C#N)c4)C3)CC2)cc1`, the Potency was > 20 µM (inactive).

`O=c1c(-c2ccccc2)nc2cnc(Oc3cccc(Cl)c3)nc2n1C[C@H]1CCCO1`: the Potency was > 20 µM (inactive).

For the compound `COc1ccccc1CN1CCC2(CC1)CCN(C(=O)c1ccncc1)CC2`, the Potency was > 20 µM (inactive).

For `Cn1cc(-c2nc3cncnc3n(-c3ccccc3)c2=O)c2ccccc21`, the Potency is 4.43 µM (active).

Regarding `Cn1cc(-c2nc3cncnc3n(Cc3ccc(F)cc3)c2=O)c2ccccc21`, the Potency is > 20 µM (inactive).

As for `O=S(=O)(c1ccccc1)N1CCC2(CCN(Cc3ccccc3)CC2)CC1`, the Potency was > 20 µM (inactive).

Consider `Cc1noc(C)c1-c1nccc(NCc2cccs2)n1`, for which the Potency was > 20 µM (inactive).

Take `COc1ccc(Oc2ncc3nc(-c4ccc(OC)cc4)c(=O)n(C)c3n2)cc1`: the Potency is > 20 µM (inactive).

Consider `Cc1cnc(CNc2ccnc(-c3ccccc3C)n2)cn1`, for which the Potency is > 20 µM (inactive).

Regarding `COc1cccc(-c2cncnc2N(C)Cc2ccco2)c1`, the Potency is > 20 µM (inactive).

Consider `CN1CCN(c2ncncc2-c2ccc(C(=O)N(C)C)cc2)CC1`, for which the Potency is > 20 µM (inactive).

In the case of `O=C(c1cnccn1)N1CCC[C@@]2(CCN(c3ccccc3)C2)C1`, the Potency was > 20 µM (inactive).

`c1ccc(C(c2ccccc2)N2CC[C@@]3(CCCNC3)C2)cc1`: the Potency is > 20 µM (inactive).

`CCNc1ncc2nc(-c3ccc(OC)cc3)c(=O)n(C)c2n1`: the Potency is > 20 µM (inactive).

`N#Cc1cccc(-c2cncnc2NCc2cccnc2)c1`: the Potency is > 20 µM (inactive).

Regarding `O=c1c(CCc2ccccc2)nc2cnc(N3CCOCC3)nc2n1C1CC1`, the Potency was > 20 µM (inactive).

For `CC(C)CN1CCCC2(CCN(C(=O)c3ccco3)CC2)C1`, the Potency is > 20 µM (inactive).

Turning to `CS(=O)(=O)N1CCC2(CCN(C(=O)Nc3cccc(F)c3)CC2)CC1`, the Potency was > 20 µM (inactive).

On to `COc1ccc2[nH]cc(CCNc3ccnc(-c4ccc(N(C)C)cc4)n3)c2c1`, for which the Potency was > 20 µM (inactive).

Turning to `COc1ncc2nc(-c3cn(C)c4ccccc34)c(=O)n(C[C@H]3CCCO3)c2n1`, the Potency is > 20 µM (inactive).

Regarding `N#CCCn1c(=O)c(-c2ccccc2)nc2cnc(N3CCNCC3)nc21`, the Potency is > 20 µM (inactive).

Consider `CC(=O)N1CCC[C@@]2(CCN(c3ccncc3)C2)C1`, for which the Potency is > 20 µM (inactive).

Take `N#Cc1cccc(NC(=O)N2CC[C@@]3(CCCN(C(=O)c4ccco4)C3)C2)c1`: the Potency is > 20 µM (inactive).

For the compound `N#CCCn1c(=O)cnc2cnc(N3CCNCC3)nc21`, the Potency was > 20 µM (inactive).

Consider `CN(C)c1ccc(-c2cc(NCc3cccnc3)ncn2)cc1`, for which the Potency is > 20 µM (inactive).

With `COC(=O)N1CCC2(CCCN(c3ccc(-c4ccccc4)cc3)C2)CC1`, the Potency was > 20 µM (inactive).

Turning to `COc1ccc(CNc2ccnc(-c3cccc(NS(C)(=O)=O)c3)n2)c(OC)c1`, the Potency was > 20 µM (inactive).

Consider `COc1cccc(Cn2c(=O)c(-c3ccc(F)c(F)c3)nc3cncnc32)c1`, for which the Potency is > 20 µM (inactive).

For `COc1ccc(NC(=O)N2CCCC3(CCN(C(C)=O)CC3)C2)cc1`, the Potency was > 20 µM (inactive).

Consider `COc1ncc2nc(CCc3ccccc3)c(=O)n(-c3ccccc3)c2n1`, for which the Potency is > 20 µM (inactive).

As for `COc1ncc2nc(-c3ccc(F)cc3)c(=O)n(Cc3ccc(F)cc3)c2n1`, the Potency is > 20 µM (inactive).

For the compound `FC(F)(F)c1ccccc1-c1nc(-n2ccnc2)c2ccccc2n1`, the Potency is > 20 µM (inactive).

As for `COc1ccc(C(=O)N2CCC3(CC2)CN(c2ccccn2)C3)cc1`, the Potency is > 20 µM (inactive).

For the compound `COc1ccc(NC(=O)N2CC3(CCN(C(=O)c4cccc(F)c4)CC3)C2)cc1`, the Potency was > 20 µM (inactive).
